Reference: PubChem BioAssay (NCATS)
Inconclusive results are not listed. Active and inactive are the calls of the source. Unless noted, calls come from the whole dose curve; as a rule, active = well fitted curve in the direction sought with a large enough effect; inconclusive = small, poorly fitted or top-dose-only effect, or another doubt; inactive = no such curve, though single readings can be large; an effect the other way counts as inactive or inconclusive.

Tests used:
[1] = molecular target: Glucocorticoid receptor (Homo sapiens) (UniProt P04150); assay: qHTS assay for small molecule agonists of glucocorticoid receptor signaling (AID 588532; active = well fitted curve in the direction sought with a large enough effect in the signal ratio, with a control signal flat; the % refers to the signal ratio;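 note: 100% = dexamethasone at 0.1 µM and 0% = DMSO only wells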); settings: HeLa MMTV-bla, beta-lactamase ratio, agonist, 18 h; stronger effect = higher value; percent of dexamethasone control, DMSO zero
Chain of Glucocorticoid receptor (Homo sapiens) (P04150 whole entry, looked up): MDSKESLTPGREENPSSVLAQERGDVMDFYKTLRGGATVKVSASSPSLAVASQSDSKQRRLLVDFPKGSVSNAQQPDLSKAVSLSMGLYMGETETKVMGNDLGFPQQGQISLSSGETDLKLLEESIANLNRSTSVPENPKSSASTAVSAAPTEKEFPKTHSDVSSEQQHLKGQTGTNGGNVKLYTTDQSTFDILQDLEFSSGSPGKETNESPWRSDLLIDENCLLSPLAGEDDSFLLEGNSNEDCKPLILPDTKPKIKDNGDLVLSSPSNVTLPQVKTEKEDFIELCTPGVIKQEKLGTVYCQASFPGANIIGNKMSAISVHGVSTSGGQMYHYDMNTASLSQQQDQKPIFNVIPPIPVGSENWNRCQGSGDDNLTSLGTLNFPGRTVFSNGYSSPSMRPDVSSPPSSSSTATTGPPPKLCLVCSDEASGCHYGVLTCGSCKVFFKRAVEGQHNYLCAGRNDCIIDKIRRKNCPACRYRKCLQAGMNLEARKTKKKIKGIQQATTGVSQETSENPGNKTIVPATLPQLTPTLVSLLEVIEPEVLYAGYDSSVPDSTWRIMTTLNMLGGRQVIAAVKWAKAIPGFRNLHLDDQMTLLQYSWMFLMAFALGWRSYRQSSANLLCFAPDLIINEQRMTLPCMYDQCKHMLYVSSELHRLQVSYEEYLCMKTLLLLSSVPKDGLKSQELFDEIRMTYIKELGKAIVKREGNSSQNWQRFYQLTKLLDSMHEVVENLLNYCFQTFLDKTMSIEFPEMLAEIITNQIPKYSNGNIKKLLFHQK
Procedure, shortened: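 Quantitative HTS using CellSensor MMTV-bla HeLa cells in charcoal/dextran-treated serum; compounds tested up to 92 uM. After 18 h at 37 C, CCF4 dye reported reporter induction.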

[2] = molecular target: Glucocorticoid receptor (Homo sapiens) (UniProt P04150); assay: qHTS assay for small molecule antagonists of glucocorticoid receptor signaling (AID 588533; active = well fitted inhibition curve with a large enough effect in the signal ratio, with a control signal flat, not every such curve was filed as active; the % refers to the signal ratio;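 note: cells stimulated with 2 nM dexamethasone as agonist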; note: potency is the fitted concentration of half-maximal effect)
Procedure, shortened: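 Antagonist-mode qHTS: compound titrations added to GRE-bla HeLa cells, then dexamethasone 2 nM final; 18 h, 37 C. CCF4 FRET fluorescence normalized to dexamethasone and DMSO; IC50 from Hill fit.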

[3] = molecular target: Vitamin D3 receptor (Homo sapiens) (UniProt P11473); assay: qHTS assay for small molecule antagonists of vitamin D receptor signaling (AID 588541; calls by dose curve;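 note: receptor activated by calcitriol during compound treatment; series mostly up to about 77 µM; % is set by controls: 0 for no effect and ±100 for the full control effect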)
Chain of Vitamin D3 receptor (Homo sapiens) (P11473 whole entry, looked up): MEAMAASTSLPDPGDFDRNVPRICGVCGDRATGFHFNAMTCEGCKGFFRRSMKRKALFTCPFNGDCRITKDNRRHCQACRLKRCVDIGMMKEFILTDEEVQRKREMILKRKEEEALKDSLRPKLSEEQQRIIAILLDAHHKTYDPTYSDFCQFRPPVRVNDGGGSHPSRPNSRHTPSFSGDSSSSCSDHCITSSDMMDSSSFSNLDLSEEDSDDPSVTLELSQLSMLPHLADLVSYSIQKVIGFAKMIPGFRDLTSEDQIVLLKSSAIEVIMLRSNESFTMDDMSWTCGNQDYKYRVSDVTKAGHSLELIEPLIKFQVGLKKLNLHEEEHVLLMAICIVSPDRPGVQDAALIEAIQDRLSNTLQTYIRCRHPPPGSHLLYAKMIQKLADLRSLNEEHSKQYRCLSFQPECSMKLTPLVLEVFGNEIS
Procedure, shortened: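 Antagonist-mode beta-lactamase reporter assay: HEK293T VDR-UAS-bla cells were exposed to titrated compound alongside 1-alpha,25-dihydroxyvitamin D3 at 3 nM final for 16 h. Values were normalized to the 50 nM agonist control and DMSO basal, with IC50 and efficacy from Hill equation fits.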

[4] = molecular target: Vitamin D3 receptor (Homo sapiens) (UniProt P11473); assay: qHTS assay for small molecule agonists of vitamin D receptor signaling (AID 588543; calls by dose curve;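 note: 0% = DMSO basal and 100% = reference agonist control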)
Procedure, shortened: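 qHTS in agonist mode: compound titrations stimulate a VDR-driven β-lactamase reporter in HEK293T cells over 16 h at 37 °C. Response normalized to 50 nM 1α,25-dihydroxyvitamin D3 = 100%, DMSO = 0%; Hill fitting gives EC50 and maximal response.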

[5] = molecular target: Thyroid hormone receptor beta (Homo sapiens) (UniProt P10828); assay: qHTS assay for small molecule agonists of thyroid hormone receptor beta signaling (AID 588545; calls by dose curve;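 note: 0% = DMSO only and 100% = 10 nM T3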)
Chain of Thyroid hormone receptor beta (Homo sapiens) (P10828 whole entry, looked up): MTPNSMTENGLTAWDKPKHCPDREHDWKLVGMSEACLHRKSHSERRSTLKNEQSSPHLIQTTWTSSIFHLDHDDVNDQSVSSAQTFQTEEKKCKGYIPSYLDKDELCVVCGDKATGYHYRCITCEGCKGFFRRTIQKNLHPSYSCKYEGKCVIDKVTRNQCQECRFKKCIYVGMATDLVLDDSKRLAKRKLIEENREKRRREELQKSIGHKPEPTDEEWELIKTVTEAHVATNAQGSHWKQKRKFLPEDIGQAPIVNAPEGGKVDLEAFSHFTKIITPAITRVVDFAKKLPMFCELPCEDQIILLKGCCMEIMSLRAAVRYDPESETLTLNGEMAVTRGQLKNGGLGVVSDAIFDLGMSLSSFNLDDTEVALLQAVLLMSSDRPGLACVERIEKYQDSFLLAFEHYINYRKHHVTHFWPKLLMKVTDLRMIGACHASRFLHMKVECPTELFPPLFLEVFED
Procedure, shortened: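 Beta-lactamase reporter activity under TR response element control is measured in HEK 293 cells after 18 hrs compound exposure. Signal is ratiometric CCF4 fluorescence, 460/530 nm.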

[6] = molecular target: Thyroid hormone receptor beta (Homo sapiens) (UniProt P10828); assay: qHTS assay for small molecule antagonists of thyroid hormone receptor beta signaling (AID 588547; active = well fitted inhibition curve with a large enough effect in the signal ratio, with a control signal flat, not every such curve was filed as active; the % refers to the signal ratio;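 note: cells stimulated with 0.4 nM T3 agonist during compound exposure; series mostly up to about 77 µM; % is set by controls: 0 for no effect and ±100 for the full control effect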); settings: TR-UAS-bla HEK293, beta-lactamase ratio, antagonist mode, 18 h
Procedure, shortened: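 Inhibition of T3-driven (0.4nM final) beta-lactamase reporter activity was measured over 0.59 nM to 92 uM compound after 18 h at 37 C. The cells were GripTite HEK293 TR-UAS-bla in charcoal/dextran-stripped serum, with CCF4 ratio read-out and IC50 from Hill fits.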

[7] = qHTS assay for environmental chemicals that activate the Aryl hydrocarbon Receptor (AhR) signaling pathway (AID 651777); settings: 1A2-DRE human hepatoma cells, luciferase, 24 h; activation: stronger effect = higher value; note: nearly all actives have a fitted effect of over 15% in size; note: potency is the fitted concentration of half-maximal effect; for activation: % of control where 0% means no effect
Procedure, shortened: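 Luminescence read-out: One-Glo added for 30 min at RT after 24 hr compound treatment (37 C, 5% CO2) of human hepatoma cells expressing a DRE/CYP1A2 promoter–luciferase reporter; increased signal indicates AhR activation.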

[8] = molecular target: Peroxisome proliferator-activated receptor alpha (Homo sapiens) (UniProt Q07869); assay: qHTS assay for small molecule agonists of the peroxisome proliferator-activated receptor alpha (PPARalpha) signaling pathway (AID 651778); settings: PathHunter PPARalpha complementation, chemiluminescence, 6 h; max response: stronger effect = higher value; note: % of control where 0% means no effect
Chain of Peroxisome proliferator-activated receptor alpha (Homo sapiens) (Q07869 whole entry, looked up): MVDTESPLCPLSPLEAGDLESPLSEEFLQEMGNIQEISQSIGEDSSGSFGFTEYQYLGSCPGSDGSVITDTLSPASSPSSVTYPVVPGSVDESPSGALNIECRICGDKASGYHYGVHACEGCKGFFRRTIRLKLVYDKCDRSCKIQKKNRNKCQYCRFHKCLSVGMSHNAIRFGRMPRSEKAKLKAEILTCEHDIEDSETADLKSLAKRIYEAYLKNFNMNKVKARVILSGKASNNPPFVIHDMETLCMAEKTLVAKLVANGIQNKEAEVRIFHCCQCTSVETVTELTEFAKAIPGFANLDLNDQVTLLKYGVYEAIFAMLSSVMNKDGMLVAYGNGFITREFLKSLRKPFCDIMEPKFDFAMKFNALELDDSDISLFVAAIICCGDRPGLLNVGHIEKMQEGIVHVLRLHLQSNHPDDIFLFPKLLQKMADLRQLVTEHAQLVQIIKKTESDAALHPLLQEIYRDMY
Procedure, shortened: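 Chemiluminescence from complemented enzyme reported PPARalpha activation in cells after 6 hr of compound treatment at 37 C. The detection reagent was incubated for 60 min at room temperature, and compounds were scored as agonists.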

[9] = qHTS assay for small molecule agonists of the antioxidant response element (ARE) signaling pathway measured by Nrf2-dependant transcriptional activity - cell viability counter screen (AID 720653; active = well fitted curve in the direction sought with a large enough effect in the repeat runs; an effect the other way counts as inactive or inconclusive; note: % is set by controls: 0 for no effect and ±100 for the full control effect); settings: ARE-bla HepG2 viability, CellTiter-Glo ATP luminescence, 16 h; max response: stronger effect = lower value
Procedure, shortened: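 Cytotoxicity counter screen: intracellular ATP quantified by CellTiter-Glo luminescence in the same ARE-bla HepG2 plates, after 16 h compound exposure and a 2 h beta-lactamase substrate step.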

[10] = qHTS assay for cell viability of HEK293 cells (AID 743288); settings: ATP luminescence (CellTiter-Glo), 18 h; max response: stronger effect = lower value; note: % is set by controls: 0 for no effect and ±100 for the full control effect; nearly all actives have a fitted effect of over 50% in size
Procedure, shortened: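 Quantitative high-throughput screen: compounds were pinned onto parental HEK293 cells (2,000 per well) after a minimum 5 h settling at 37 C, incubated 18 h at 37 C, and intracellular ATP measured by luciferase luminescence.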

[11] = molecular target: Nuclear receptor subfamily 1 group I member 2 (Rattus norvegicus) (UniProt Q9R1A7); assay: qHTS assay for small molecule activators of the rat pregnane X receptor (rPXR) signaling pathway (AID 651751; call rule not given here; note: 0% is about no effect); settings: rPXR reporter cells, luciferase (One-Glo), 24 h
Chain of Nuclear receptor subfamily 1 group I member 2 (Rattus norvegicus) (Q9R1A7 whole entry, looked up): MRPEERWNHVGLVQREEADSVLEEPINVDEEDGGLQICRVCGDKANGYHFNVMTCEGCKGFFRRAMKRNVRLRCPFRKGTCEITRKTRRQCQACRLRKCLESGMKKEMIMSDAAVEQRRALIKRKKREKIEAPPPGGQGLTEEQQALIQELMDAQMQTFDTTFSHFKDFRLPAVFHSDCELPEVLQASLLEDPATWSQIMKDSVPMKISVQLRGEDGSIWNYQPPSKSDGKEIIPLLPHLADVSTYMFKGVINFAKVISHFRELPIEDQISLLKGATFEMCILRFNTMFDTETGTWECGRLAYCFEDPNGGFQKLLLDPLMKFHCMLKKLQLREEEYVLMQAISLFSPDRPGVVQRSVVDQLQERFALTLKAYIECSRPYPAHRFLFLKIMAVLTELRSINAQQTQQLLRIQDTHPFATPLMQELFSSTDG

[12] = qHTS assay for small molecule activators of the human pregnane X receptor (PXR) signaling pathway (AID 720659; call rule not given here; note: 0% is about no effect)
[13] = qHTS assay for small molecule antagonists of peroxisome proliferator-activated receptor delta signaling (AID 588535; active = well fitted inhibition curve with a large enough effect in the signal ratio, with a control signal flat, not every such curve was filed as active; the % refers to the signal ratio;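 for max response: cells co-treated with a PPAR-delta agonist as stimulator during compound exposure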); settings: HEK293T PPARd-UAS-bla, beta-lactamase FRET ratio, 18 h; 460 nm channel
Procedure, shortened: (§1)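 Antagonist-mode qHTS using GeneBLAzer PPAR-delta-UAS-bla HEK293T cells; compound exposure 18 hrs at 37 C over a titration. Ratiometric CCF4 fluorescence at 460/530 nm; concentration-response points fitted to the Hill equation.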

[14] = qHTS assay for small molecule agonists of retinoid X receptor alpha signaling (AID 588544; calls by dose curve; note: potency is the fitted concentration of half-maximal effect;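 for activation: 0% = DMSO basal wells and 100% = reference agonist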); settings: HEK293T RXRa-UAS-bla, beta-lactamase reporter, 18 h; 530 nm emission
[15] = molecular target: Retinoic acid receptor RXR-alpha (Homo sapiens) (UniProt P19793); assay: as above
Chain of Retinoic acid receptor RXR-alpha (Homo sapiens) (P19793 whole entry, looked up): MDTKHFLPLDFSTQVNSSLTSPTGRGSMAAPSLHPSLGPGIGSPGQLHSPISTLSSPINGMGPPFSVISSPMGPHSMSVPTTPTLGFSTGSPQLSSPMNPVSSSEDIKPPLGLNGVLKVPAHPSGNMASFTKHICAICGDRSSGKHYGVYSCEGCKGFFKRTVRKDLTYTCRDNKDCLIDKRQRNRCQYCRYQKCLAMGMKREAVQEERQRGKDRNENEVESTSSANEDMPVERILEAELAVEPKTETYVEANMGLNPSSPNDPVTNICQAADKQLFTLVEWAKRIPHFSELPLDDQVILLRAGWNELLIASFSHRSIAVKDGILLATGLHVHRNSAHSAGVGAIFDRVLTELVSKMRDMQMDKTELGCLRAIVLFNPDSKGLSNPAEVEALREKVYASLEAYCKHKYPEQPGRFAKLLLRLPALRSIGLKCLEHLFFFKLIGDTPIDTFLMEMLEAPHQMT

[16] = qHTS assay for small molecule antagonists of retinoid X receptor alpha signaling (AID 588546; active = well fitted inhibition curve with a large enough effect in the signal ratio, with a control signal flat, not every such curve was filed as active; the % refers to the signal ratio;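 note: cells stimulated with 9-cis-retinoic acid as agonist; % is set by controls: 0 for no effect and ±100 for the full control effect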); settings: HEK293T RXRa-UAS-bla, beta-lactamase ratio, antagonist mode; measured here: W530 green channel, cytotoxicity proxy
Procedure, shortened: (§2)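 Beta-lactamase reporter inhibition, read as CCF4 fluorescence ratio (ex 405, em 460/530 nm) after 2 h at RT. HEK293T UAS-bla cells, 2500/well, were stimulated with 9-cis-RA at 500 or 100 nM final alongside test compound for 18 h at 37 C.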

[17] = molecular target: Retinoic acid receptor RXR-alpha (Homo sapiens) (UniProt P19793); assay: as above; settings: HEK293T RXRa-UAS-bla, beta-lactamase ratio, antagonist mode
Procedure, shortened: as §2

[18] = qHTS assay for small molecule agonists of the antioxidant response element (ARE) signaling pathway (AID 651741; active = well fitted activation curve with a large enough effect in the signal ratio; the % refers to the signal ratio; note: potency is the fitted concentration of half-maximal effect; for activation: % of control where 0% means no effect)
Procedure, shortened: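 Agonist activity is measured as ARE-driven beta-lactamase expression in a stable HepG2 reporter line, using 16 h compound treatment at 37 C and a FRET substrate fluorescence readout after 2 h.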

[19] = qHTS assay for small molecule activators of the nuclear factor-kappa B (NF-kB) signaling pathway (AID 651749; active = well fitted activation curve with a large enough effect in the signal ratio; the % refers to the signal ratio; note: series mostly up to about 77 µM; % of control where 0% means no effect); settings: NF-kB-bla ME-180 cells, beta-lactamase FRET ratio, 16 h; activation: stronger effect = higher value
Procedure, shortened: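 FRET-based beta-lactamase detection in ME-180 cells reports NF-kB response-element-driven transcription following overnight (16 hr) compound treatment.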

[20] = qHTS assay for small molecule agonists of the antioxidant response element (ARE) signaling pathway measured by Nrf2-dependant transcriptional activity (AID 720636; active = well fitted curve in the direction sought with a large enough effect in the repeat runs; an effect the other way counts as inactive or inconclusive;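 note: HepG2 cells with an ARE-driven luciferase reporter; % of control where 0% means no effect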)
Procedure, shortened: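 HepG2 ARE-luc reporter line, 1% dialyzed FBS; 6 hr attachment at 37 C, compound pinned in, 16 hr at 37 C/5% CO2; ONE-Glo, 30 min RT, luminescence read.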

[21] = qHTS assay for cell viability of the p53RE-bla HCT-116 cell line (AID 743292); note: nearly all actives have a fitted effect of over 55% in size; note: potency is the fitted concentration of half-maximal effect
Procedure, shortened: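 Luminescent ATP quantitation (CellTiter-Glo) served as the viability read-out; reagent was added after 16 h compound exposure at 37 C and read after 30 min at room temperature. Cells: p53RE-bla HCT-116, 4,000 per well.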

[22] = molecular target: Peroxisome proliferator-activated receptor delta (Homo sapiens) (UniProt Q03181); assay: qHTS assay for small molecule antagonists of peroxisome proliferator-activated receptor delta signaling (AID 588535);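 for max response: cells co-treated with a PPAR-delta agonist as stimulator during compound exposure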
Chain of Peroxisome proliferator-activated receptor delta (Homo sapiens) (Q03181 whole entry, looked up): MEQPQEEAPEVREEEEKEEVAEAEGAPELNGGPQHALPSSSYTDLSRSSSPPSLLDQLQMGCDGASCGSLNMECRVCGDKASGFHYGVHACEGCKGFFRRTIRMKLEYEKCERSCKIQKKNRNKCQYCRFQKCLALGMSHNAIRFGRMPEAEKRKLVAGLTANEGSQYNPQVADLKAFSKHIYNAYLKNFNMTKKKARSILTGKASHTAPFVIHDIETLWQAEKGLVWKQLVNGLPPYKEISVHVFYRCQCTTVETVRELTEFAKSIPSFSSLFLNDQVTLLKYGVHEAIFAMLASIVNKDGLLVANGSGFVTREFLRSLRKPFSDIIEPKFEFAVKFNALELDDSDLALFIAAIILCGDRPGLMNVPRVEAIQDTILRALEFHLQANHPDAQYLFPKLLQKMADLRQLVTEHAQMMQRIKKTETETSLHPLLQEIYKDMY
Procedure, shortened: as §1

[23] = qHTS assay for small molecule activators of the p53 signaling pathway (AID 651743; active = well fitted activation curve with a large enough effect in the signal ratio, not every such curve was filed as active; the % refers to the signal ratio; note: series mostly up to about 92 µM; % of control where 0% means no effect); settings: HCT-116 p53RE-bla, beta-lactamase FRET ratio, 16 h; activation: stronger effect = higher value
Procedure, shortened: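 A beta-lactamase reporter under p53 response element control, stably carried by HCT-116 cells, reported pathway activation. Test compounds were applied for 16 hours at 37 C, and fluorescence was measured 2 hours after adding the B/G FRET substrate.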

[24] = molecular target: Peroxisome proliferator-activated receptor gamma (Homo sapiens) (UniProt P37231); assay: qHTS assay for small molecule agonists of peroxisome proliferator-activated receptor gamma signaling (AID 588536; active = well fitted curve in the direction sought with a large enough effect in the signal ratio, with a control signal flat, not every such curve was filed as active; the % refers to the signal ratio;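 note: 0% = DMSO basal wells and 100% = rosiglitazone at 2 µM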)
Chain of Peroxisome proliferator-activated receptor gamma (Homo sapiens) (P37231 whole entry, looked up): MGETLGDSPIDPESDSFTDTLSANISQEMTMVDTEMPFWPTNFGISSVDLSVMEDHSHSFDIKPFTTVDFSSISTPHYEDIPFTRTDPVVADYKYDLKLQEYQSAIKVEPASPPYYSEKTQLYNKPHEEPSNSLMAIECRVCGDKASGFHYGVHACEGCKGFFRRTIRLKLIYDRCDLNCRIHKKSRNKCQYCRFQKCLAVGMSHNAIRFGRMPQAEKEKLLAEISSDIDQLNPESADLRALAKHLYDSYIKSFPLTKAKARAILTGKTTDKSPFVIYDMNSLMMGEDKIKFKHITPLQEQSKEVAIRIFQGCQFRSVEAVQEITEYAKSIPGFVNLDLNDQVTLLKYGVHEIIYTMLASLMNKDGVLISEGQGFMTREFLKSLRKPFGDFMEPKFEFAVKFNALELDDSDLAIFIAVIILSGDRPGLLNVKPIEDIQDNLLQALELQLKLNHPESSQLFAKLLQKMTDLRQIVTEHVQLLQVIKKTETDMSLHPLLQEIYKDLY
Procedure, shortened: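 This is an agonist-mode beta-lactamase reporter assay in HEK293 PPAR-gamma-UAS-bla cells with 1% charcoal/dextran FBS. Compound titrations ran 16 h at 37 C before CCF4 detection. EC50 and efficacy are Hill fits scaled to 2 uM rosiglitazone (100%) and DMSO basal.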

CCCCCOC(=O)COc1cc(N2C(=O)C3=C(CCCC3)C2=O)c(F)cc1Cl
inactive: activation [1] 3.85% | Potency [2] | Potency [3] | outcome [4] | Potency [5] | activity change % (negative = inhibition) [6] 4.65% | activation [7] 0.703% | max response [8] 1.28% | max response [9] 8.37% | max response [10] 4.43% | max response [11] 4.68% | outcome [12]

CCCCC(CC)COC(C)=O (stereo unspecified)
inactive: activation [1] -0.969% | Potency [2] | Potency [3] | Potency [15] | Potency [5] | max response [17] -2.2% | Potency [18] | activation [19] -1.18% | activation [7] -1.93% | max response [8] -0.237% | Potency [20] | max response [9] 3.74% | max response [10] -7.43% | Potency [21] | max response [11] -1.91% | outcome [12]
8.6%: max response [13]
-1.25%: max response [16]
-20.2%: max response [14]

CS(=O)(=O)c1ccc(Cl)cc1
-4.7%: max response [16]
15.6%: max response [13]
0.314%: max response [14]
inactive: Potency [2] | Potency [22] | Potency [3] | outcome [4] | Potency [15] | Potency [5] | max response [17] -18.5% | activity change % (negative = inhibition) [6] -10.2% | Potency [18] | activation [7] 0.81% | Potency [20] | max response [9] 0.283% | max response [10] -17.3% | Potency [21] | max response [11] 3.76% | outcome [12]

CCCCCCCCCCCCCCN(C)C
-0.764%: max response [16]
inactive: activation [1] 12.5% | Potency [2] | Potency [3] | outcome [4] | Potency [15] | max response [17] -14.8% | Potency [18] | activation [23] 5.52% | activation [19] -1.59% | activation [7] 1.73% | max response [8] -1.88% | Potency [20] | max response [9] -6.77% | max response [10] -20.2% | Potency [21] | max response [11] -1.42% | outcome [12]
-17%: max response [14]

O=C(O)c1cc(O)c2ccccc2c1O
active: Potency [2] 44.7 µM | Potency [18] 7.7 µM | Potency [7] 14.1 µM | Potency [21] 39.8 µM
inactive: activation [1] -13.3% | Potency [5] | activation [23] -4.76% | max response [8] -7.87% | max response [11] 5.84%

CC(=O)c1c(C)c([N+](=O)[O-])c(C(C)(C)C)c([N+](=O)[O-])c1C
-16.8%: max response [13]
inactive: activation [1] 3.65% | Potency [2] | outcome [24] | Potency [3] | outcome [4] | Potency [5] | max response [17] -4.43% | activity change % (negative = inhibition) [6] 11% | activation [19] -2.72% | max response [8] 8.73% | Potency [20] | max response [9] -1.24% | max response [10] -8.24% | Potency [21]
-17.8%: max response [14]
-24%: max response [16]
active: Potency [15] 28.2 µM
